Reference: ChEMBL document CHEMBL1157539, “Thousands of chemical starting points for antimalarial lead identification” (Nature, 2010)

Assays:
Assay type in all cases: functional
Plasmodium falciparum [1] = test: GSK_TCMDC: Inhibition of Plasmodium falciparum 3D7 in whole red blood cells, using parasite LDH activity as an index of growth. Test compounds present at 2uM
Plasmodium falciparum [2] = test: GSK_TCMDC: Inhibition of Plasmodium falciparum Dd2 in whole red blood cells, using parasite LDH activity as an index of growth. Test compounds present at 2uM
HepG2 = test: GSK_TCMDC: Percent inhibition of human HepG2 cell line. Test compounds present at 10uM.

For CCCCCCN1CCCN(Cc2ccc(C(=O)Nc3ccc(CC)cc3)cc2)CC1.O=C(O)C(F)(F)F, the Inhibition (Plasmodium falciparum [1]) was 97%, the Inhibition (Plasmodium falciparum [2]) was 50% and the Inhibition (HepG2) was 53%.

Work on N#Cc1ccc(Sc2nnc(-c3ccccc3Cl)n2CC2CCCCC2)cc1[N+](=O)[O-] yielded an Inhibition (Plasmodium falciparum [1]) of 85%, an Inhibition (Plasmodium falciparum [2]) of 34% and an Inhibition (HepG2) of 30%.

Work on CN(C)CCC(O)(c1ccc(Br)cc1)c1cccnc1 (stereo not drawn) yielded an Inhibition (Plasmodium falciparum [1]) of 96%, an Inhibition (Plasmodium falciparum [2]) of 1% and an Inhibition (HepG2) of 22%.

O=C(/C=C/c1ccc(Cl)c(Cl)c1)NCCCCCCN1CCCN(C(=O)Nc2ccc(F)c(F)c2)CC1 showed an Inhibition (Plasmodium falciparum [1]) of 89%, an Inhibition (Plasmodium falciparum [2]) of 2% and an Inhibition (HepG2) of 72%.

CCCC(C)NC(=O)C(N)Cc1cccc(I)c1.O=C(O)C(F)(F)F (stereo not drawn) was tested, and the Inhibition (Plasmodium falciparum [1]) was 95%, the Inhibition (Plasmodium falciparum [2]) was 65% and the Inhibition (HepG2) was 11%.

In the case of Cc1cc(N/N=C/c2cccc([N+](=O)[O-])c2)c2ccccc2n1, the Inhibition (Plasmodium falciparum [1]) is reported as 100%, the Inhibition (Plasmodium falciparum [2]) is reported as 98% and the Inhibition (HepG2) is reported as 0%.

Work on CC(C)N1CCN(C(CN2CCN(CCCOc3cccc4ccccc34)CC2)c2ccc(F)cc2)CC1.Cl (stereo not drawn) yielded an Inhibition (Plasmodium falciparum [1]) of 100%, an Inhibition (Plasmodium falciparum [2]) of 75% and an Inhibition (HepG2) of 54%.

For Fc1c(CNCC2CCN(CC3CCCCC3)CC2)cccc1C(F)(F)F.O=C(O)C(F)(F)F, the Inhibition (Plasmodium falciparum [1]) was 93%, the Inhibition (Plasmodium falciparum [2]) was 7% and the Inhibition (HepG2) was 35%.

CNC(=O)c1cnc(Nc2ccc(N3CCN(C)CC3)c(C)c2)nc1NC.Cl showed an Inhibition (Plasmodium falciparum [1]) of 97%, an Inhibition (Plasmodium falciparum [2]) of 38% and an Inhibition (HepG2) of 19%.

In the case of CCC(C)NCCC(c1ccccc1)c1ccccc1O.Cl (stereo not drawn), the Inhibition (Plasmodium falciparum [1]) is reported as 97%, the Inhibition (Plasmodium falciparum [2]) is reported as 74% and the Inhibition (HepG2) is reported as 4%.

In the case of Cc1nn(CC(C)C)c2sc(C(=O)N3CCN(S(=O)(=O)c4ccc(C#N)cc4)CC3)cc12, the Inhibition (Plasmodium falciparum [1]) is reported as 99%, the Inhibition (Plasmodium falciparum [2]) is reported as 99% and the Inhibition (HepG2) is reported as 14%.
